The structures appear in SMILES notation. Inconclusive results are not listed. Values without a mark were called inactive. The call rests on the fitted dose curve.

This test in a line: qHTS for Inhibitors of Cell Surface uPA Generation: Wild-type Protective Antigen (WT-PrAg) Counterscreen for Cherry-picked Compounds. Further: 0% is about no effect. Particulars: cells, WT protective antigen toxicity counterscreen; series mostly up to 115 µM; activity (protection): at the top concentration. (Quantitative high-throughput screening tests each substance at several concentrations.)
Consider `Cc1cccc(NC(=O)C2CCCN(S(=O)(=O)c3cccc4cccnc34)C2)c1` (stereo not given), for which the “activity (protection)” value was -1.51%.

Take `COc1ncnc(NS(=O)(=O)c2ccc(N)cc2)c1OC`: the “activity (protection)” value is 0.0309%. In the case of `CCN(CC)c1ccc(C=NCCc2ccc(S(N)(=O)=O)cc2)cc1`, the “activity (protection)” value was -1.25%. On to `CCN1CCN(C(c2ccccc2)c2nnnn2Cc2ccc3c(c2)OCO3)CC1` (stereo not given), for which the “activity (protection)” value was 1.36%. Regarding `COc1ccc(-n2ncc3c(=O)n(CC(=O)NC(C)C)cnc32)cc1`, the “activity (protection)” value is -0.469%. In the case of `O=c1[nH]c(SCc2cccc(Cl)c2)nc2ccccc12` it was 1.77%. In the case of `CN(C)S(=O)(=O)c1cccc(C(=O)OCC(=O)NCc2ccc3c(c2)OCO3)c1`, the “activity (protection)” value was -0.183%. In the case of `O=C1NC(CCc2ccccc2)C(=O)N1Cc1ccccc1Cl` (stereo not given) it was 4.02%; in that of `COc1ccc(CC(=O)OCC(=O)NNC(=O)c2ccccc2)cc1`, -1.54%. Next, `COc1cccc(C(=O)Cn2c(NCCCO)nc3ccccc32)c1`: -0.884%; `O=c1[nH]c2ccccc2cc1CN(CC1CCCO1)S(=O)(=O)c1ccccc1` (stereo not given): -0.109%; `O=C(Nn1cnnc1)c1ccc(Cl)cc1`: 0.243%. In the case of `O=C(CSc1nnnn1-c1cccc(F)c1)Nc1nc2ccccc2s1`, the “activity (protection)” value was 0.476%.

Regarding `O=S(=O)(/N=C(/c1ccccc1)N1CCOCC1)c1ccc(F)cc1F`, the “activity (protection)” value was 0.385%.

On to `CC1CCCCN1C(=O)CSc1nc2ncccc2[nH]1` (stereo not given), for which the “activity (protection)” value is -1.11%. `COc1ccc(S(=O)(=O)c2c(O)c3ccc(C(=O)Nc4ccccc4)cc3[nH]c2=O)cc1`: the “activity (protection)” value is -1.78%. In the case of `CC(C)N1CCc2c(sc(NC(=O)CCc3ccccc3)c2C(N)=O)C1` it was 4.95%. `N#CCC(=O)N/N=C/c1ccc(OCC(=O)Nc2ccc(F)cc2)cc1`: the “activity (protection)” value is 1.33%. `CC1(C)S[C@@H]2[C@H](NC(=O)C(C(=O)O)c3ccccc3)C(=O)N2[C@H]1C(=O)O` (stereo not given in full): the “activity (protection)” value was 1.43%. Regarding `C[N+]1(CC(O)c2ccccc2)CCCCCC1` (stereo not given), the “activity (protection)” value was 0.142%. Take `NC(=O)CC[C@H](NC(=O)c1ccc(F)cc1)C(=O)OCC(=O)Nc1c(F)c(F)c(F)c(F)c1F`: the “activity (protection)” value is -0.726%. Regarding `O=C1N[C@@H](Cc2c[nH]c3ccccc23)C(=O)N[C@H]1Cc1ccccc1`, the “activity (protection)” value was 1.55%. As for `CCC(C)Nc1cc(C)nc2ncnn12` (stereo not given), the “activity (protection)” value was -0.604%. On to `O=C(C1CCCCN1S(=O)(=O)c1ccc(F)cc1)N1CCN(c2ccccc2F)CC1` (stereo not given), for which the “activity (protection)” value is 4.03%. As to `CC1(C)CC(CCC(=O)NC(=S)Nc2ccccc2Cl)C(=O)O1` (stereo not given), the “activity (protection)” value was -1.58%. Take `O=C(O)c1ccccc1/C=N/NC(=S)NC1CCCCC1`: the “activity (protection)” value is 0.478%.

Consider `COCCNS(=O)(=O)c1cc(OC)c(C)cc1C`, for which the “activity (protection)” value was 1.58%.

As to `Cc1ccc(C(=O)NC(=S)Nc2ccc3[nH]c(=O)[nH]c3c2)c(C)c1`, the “activity (protection)” value was -0.954%. As for `CCC(COC)NC(=O)CCc1nnc(Cc2c[nH]c3ccccc23)o1` (stereo not given), the “activity (protection)” value was -0.706%. As to `CCOc1ccc(OCC)c(NC(=O)c2ccc(CNc3c(N4CCCC4)c(=O)c3=O)cc2)c1`, the “activity (protection)” value was -2.6%. Consider `COc1ccc(NC(=O)CC(C)CC(=O)NCc2ccccc2)c(OC)c1` (stereo not given), for which the “activity (protection)” value is 0.516%. `Cc1ccc2[nH]c(CN3CCN(C)C(CCO)C3)c(C)c2c1` (stereo not given): the “activity (protection)” value was 6.95%. With `COc1ccc(Cc2nnc(NC(=O)Nc3ccc(F)cc3)s2)cc1`, the “activity (protection)” value was 6.85%. As for `CC(C(=O)Nc1nccs1)c1ccc([N+](=O)[O-])cc1` (stereo not given), the “activity (protection)” value is 4.26%. In the case of `CC1=NN(C(N)=S)C(=O)C1N=Nc1ccccc1C(=O)O` (stereo not given), the “activity (protection)” value is -0.58%. In the case of `O=C(CNC(=O)c1ccc(Br)o1)NNC(=O)c1ccccc1` it was -0.857%; in that of `Cc1cc(C)c(S(=O)(=O)N2CCCOC2CNC(=O)C(=O)NCc2cccs2)c(C)c1` (stereo not given), -0.312%; in that of `COc1ccc(N2CCN(C3CCN(S(=O)(=O)c4ccc(F)cc4)CC3)CC2)cc1`, -0.637%.

Regarding `Cc1ccc(S(=O)(=O)Nc2nc(C)cc(N/N=C/c3ccc(O)cc3)n2)cc1`, the “activity (protection)” value was -1.92%. In the case of `O=C(CSC1=NS(=O)(=O)c2ccccc2N1)Nc1nccs1` it was 0.09%.

Source of the values: PubChem BioAssay AID720518 (National Center for Advancing Translational Sciences (NCATS), 2013).
